Results on nine compounds are retold here after PubChem BioAssay (NCI).

Experiment [1] in a line: NCI Yeast Anticancer Drug Screen. Data for the rad50 strain (AID 155).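 Note: 0% = growth of vehicle-only cultures of the same strain.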 As to conditions: S. cerevisiae rad50 strain growth inhibition, hits give high values. The procedure, abridged:
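Compounds were tested on a yeast strain with an engineered DNA damage repair alteration; the reported value is growth inhibition normalised to vehicle treatment.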

The nature of experiment [2]: NCI Yeast Anticancer Drug Screen. Data for the mec2-1 strain (AID 157). As to conditions: S. cerevisiae mec2-1 strain, hits give high values. The procedure, abridged: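 Each compound was tested on mec2-1 yeast, a strain altered in DNA damage repair or cell cycle control. Growth inhibition is reported relative to vehicle.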
The nature of experiment [3]: NCI Yeast Anticancer Drug Screen. Data for the sgs1 mgt1 strain (AID 161).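 Note: 0% = growth of cultures given vehicle only.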 The following applies: S. cerevisiae sgs1 mgt1 strain, hits give high values. The essentials:
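Read-out: growth inhibition vs vehicle controls. Cells: mutant yeast strain deficient in DNA damage repair.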

The nature of experiment [4]: NCI Yeast Anticancer Drug Screen. Data for the cln2 rad14 strain (AID 165).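 Note: 0% = growth equal to vehicle treated cultures.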 As to conditions: S. cerevisiae cln2 rad14 strain, hits give high values. The essentials:
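Test compounds were added to cln2 rad14 yeast cultures; inhibition of growth was then determined by comparison with vehicle treatment.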

Experiment [5] in a line: NCI Yeast Anticancer Drug Screen. Data for the bub3 strain (AID 167). As to conditions: S. cerevisiae bub3 mutant strain, hits give high values. The procedure, abridged: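 Growth of a checkpoint-deficient yeast mutant is measured after compound exposure. Values represent inhibition relative to vehicle.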
The nature of experiment [6]: NCI Yeast Anticancer Drug Screen. Data for the mlh1 rad18 strain (AID 175). As to conditions: S. cerevisiae mlh1 rad18 strain growth inhibition, hits give high values. The procedure, abridged:
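Inhibition values reflect reduced growth of mutant yeast versus vehicle-treated controls following compound exposure; the mutations affect DNA damage repair.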

Setting [7] is: at 5.0 µM (retest, dose inferred, filed as 0.5).
Setting [8] is: at 50.0 µM (retest, dose inferred, filed as 5.0).

About 79,000 compounds went through this panel and 15% of them were active in at least one assay; those are over-represented in the sample as a whole. Unmarked numbers belong to inactive results. The source made the active and inactive calls. Cut-off read from the data, not from the text of the source: active = growth inhibition above about 70%; inactive = the rest.

`Clc1ccc(-c2nnc(-c3ccccn3)o2)c(Cl)c1`: the growth inhibition in experiment [1] (setting [7]) is 4%; in experiment [1] (setting [8]) it was 99% (active); in experiment [1] (at 50.0 µM) it was 99.2% (active); in experiment [2] (setting [7]) it was -1%; in experiment [2] (setting [8]), 80% (active); in experiment [2] (at 50.0 µM), 28.1%. Further, the growth inhibition is 0% in experiment [3] (setting [7]); 99% (active) in experiment [3] (setting [8]); 99.2% (active) in experiment [3] (at 50.0 µM); -2% in experiment [4] (setting [7]); 83% (active) in experiment [4] (setting [8]); 92.7% (active) in experiment [4] (at 50.0 µM). The growth inhibition is 1% in experiment [5] (setting [7]); 94% (active) in experiment [5] (setting [8]); 70.1% (active) in experiment [5] (at 50.0 µM); 1% in experiment [6] (setting [7]); 96% (active) in experiment [6] (setting [8]); 99.4% (active) in experiment [6] (at 50.0 µM).
In the case of `Cc1c2c(c(C)c3c1sc1ccccc13)CCN=C2`, the growth inhibition in experiment [1] (setting [7]) was 9%; in experiment [1] (setting [8]), 98% (active); in experiment [1] (at 50.0 µM), 55.5%; in experiment [2] (setting [7]), -14%; in experiment [2] (setting [8]), 98% (active); in experiment [2] (at 50.0 µM), 49.9%. Further, the growth inhibition is -1% in experiment [3] (setting [7]); 98% (active) in experiment [3] (setting [8]); 57.6% in experiment [3] (at 50.0 µM); -21% in experiment [4] (setting [7]); 98% (active) in experiment [4] (setting [8]); 94.9% (active) in experiment [4] (at 50.0 µM). In addition, the growth inhibition in experiment [5] (setting [7]) was -5%; in experiment [5] (setting [8]), 98% (active); in experiment [5] (at 50.0 µM), 92.8% (active); in experiment [6] (setting [7]), -8%; in experiment [6] (setting [8]), 99% (active); in experiment [6] (at 50.0 µM), 57.2%.
Take `Nc1ccc(O)c2ccccc12`: the growth inhibition in experiment [1] (setting [7]) is 19%; in experiment [1] (setting [8]) it was 80% (active); in experiment [1] (at 50.0 µM), 85.5% (active); in experiment [2] (setting [7]) it was -4%; in experiment [2] (setting [8]), 83% (active); in experiment [2] (at 50.0 µM) it was 63.8%. Moreover, the growth inhibition was 7% in experiment [3] (setting [7]); 63% in experiment [3] (setting [8]); 68.3% in experiment [3] (at 50.0 µM); -10% in experiment [4] (setting [7]); 8% in experiment [4] (setting [8]); 10.1% in experiment [4] (at 50.0 µM). Further, the growth inhibition was 7% in experiment [5] (setting [7]); 93% (active) in experiment [5] (setting [8]); 87.2% (active) in experiment [5] (at 50.0 µM); 11% in experiment [6] (setting [7]); 90% (active) in experiment [6] (setting [8]); 91% (active) in experiment [6] (at 50.0 µM).
In the case of `Oc1cc2c(cc1C(c1ccc(F)cc1)N1CCCCC1)OCO2` (configuration not stated), the growth inhibition is -1% in experiment [1] (setting [7]); 76% (active) in experiment [1] (setting [8]); 63% in experiment [1] (at 50.0 µM); -5% in experiment [2] (setting [7]); 73% (active) in experiment [2] (setting [8]); 64.4% in experiment [2] (at 50.0 µM). The growth inhibition in experiment [3] (setting [7]) is 6%; in experiment [3] (setting [8]) it was 77% (active); in experiment [3] (at 50.0 µM), 85.5% (active); in experiment [4] (setting [7]) it was -4%; in experiment [4] (setting [8]), 39%; in experiment [4] (at 50.0 µM), 54.9%. Also, the growth inhibition in experiment [5] (setting [7]) was -8%; in experiment [5] (setting [8]) it was 54%; in experiment [5] (at 50.0 µM), 84.4% (active); in experiment [6] (setting [7]) it was -1%; in experiment [6] (setting [8]), 88% (active); in experiment [6] (at 50.0 µM), 59.3%.
As to `O=[N+]([O-])/C=C/c1c[nH]c2c1ccc1ccccc12`, the growth inhibition in experiment [1] (setting [7]) was 42%; in experiment [1] (setting [8]), 92% (active); in experiment [1] (at 50.0 µM), 84.4% (active); in experiment [2] (setting [7]), 53%; in experiment [2] (setting [8]), 90% (active); in experiment [2] (at 50.0 µM), 84.7% (active). Moreover, the growth inhibition was 59% in experiment [3] (setting [7]); 81% (active) in experiment [3] (setting [8]); 94.2% (active) in experiment [3] (at 50.0 µM); 30% in experiment [4] (setting [7]); 93% (active) in experiment [4] (setting [8]); 89% (active) in experiment [4] (at 50.0 µM). The growth inhibition in experiment [5] (setting [7]) is 88% (active); in experiment [5] (setting [8]), 95% (active); in experiment [5] (at 50.0 µM), 75.3% (active); in experiment [6] (setting [7]), 55%; in experiment [6] (setting [8]), 94% (active); in experiment [6] (at 50.0 µM), 93.5% (active).
As to `O=S(=O)(Nc1ccc2ccc3cccc4ccc1c2c34)c1ccccc1`, the growth inhibition in experiment [1] (setting [7]) is 7%; in experiment [1] (setting [8]), 25%; in experiment [1] (at 50.0 µM), 57.6%; in experiment [2] (setting [7]) it was 3%; in experiment [2] (setting [8]) it was 12%; in experiment [2] (at 50.0 µM) it was 34.9%. Also, the growth inhibition in experiment [3] (setting [7]) is 6%; in experiment [3] (setting [8]), 45%; in experiment [3] (at 50.0 µM), 62.2%; in experiment [4] (setting [7]) it was -8%; in experiment [4] (setting [8]) it was -7%; in experiment [4] (at 50.0 µM), 17.6%. In addition, the growth inhibition is -4% in experiment [5] (setting [7]); 19% in experiment [5] (setting [8]); 56.9% in experiment [5] (at 50.0 µM); 6% in experiment [6] (setting [7]); 55% in experiment [6] (setting [8]); 71.2% (active) in experiment [6] (at 50.0 µM).
With `Cc1ncc(Br)c(C(=O)O)n1`, the growth inhibition in experiment [1] (setting [7]) was 0%; in experiment [1] (setting [8]), -7%; in experiment [1] (at 50.0 µM) it was 6.65%; in experiment [2] (setting [7]), 1%; in experiment [2] (setting [8]), 3%; in experiment [2] (at 50.0 µM), 19.3%. For the same compound, the growth inhibition was 5% in experiment [3] (setting [7]); -3% in experiment [3] (setting [8]); 3.1% in experiment [3] (at 50.0 µM); -5% in experiment [4] (setting [7]); 1% in experiment [4] (setting [8]); 34.2% in experiment [4] (at 50.0 µM). Further, the growth inhibition in experiment [5] (setting [7]) is -4%; in experiment [5] (setting [8]), -6%; in experiment [5] (at 50.0 µM), 0.75%; in experiment [6] (setting [7]), -1%; in experiment [6] (setting [8]), -8%; in experiment [6] (at 50.0 µM), 52.9%.
Consider `[Cl][Sn]([CH2][CH2][Sn]([Cl])([c]1ccccc1)[c]1ccccc1)([c]1ccccc1)[c]1ccccc1`, for which the growth inhibition in experiment [1] (setting [7]) is 99% (active); in experiment [1] (setting [8]) it was 98% (active); in experiment [1] (at 50.0 µM), 94.5% (active); in experiment [2] (setting [7]), 99% (active); in experiment [2] (setting [8]), 97% (active); in experiment [2] (at 50.0 µM), 92.2% (active). Moreover, the growth inhibition in experiment [3] (setting [7]) was 99% (active); in experiment [3] (setting [8]), 97% (active); in experiment [3] (at 50.0 µM), 95.2% (active); in experiment [4] (setting [7]), 97% (active); in experiment [4] (setting [8]) it was 96% (active); in experiment [4] (at 50.0 µM), 87.5% (active). Also, the growth inhibition was 96% (active) in experiment [5] (setting [7]); 98% (active) in experiment [5] (setting [8]); 90.9% (active) in experiment [5] (at 50.0 µM); 99% (active) in experiment [6] (setting [7]); 98% (active) in experiment [6] (setting [8]); 94.2% (active) in experiment [6] (at 50.0 µM).
For `N#CSC#CCCC#CSC#N`, the growth inhibition in experiment [1] (setting [7]) is 52%; in experiment [1] (setting [8]), 57%; in experiment [1] (at 50.0 µM), 92.5% (active); in experiment [2] (setting [7]), 43%; in experiment [2] (setting [8]) it was 55%; in experiment [2] (at 50.0 µM), 93.9% (active). The growth inhibition in experiment [3] (setting [7]) is 100% (active); in experiment [3] (setting [8]), 100% (active); in experiment [3] (at 50.0 µM), 94.2% (active); in experiment [4] (setting [7]), 99% (active); in experiment [4] (setting [8]) it was 99% (active); in experiment [4] (at 50.0 µM), 92.9% (active). Besides, the growth inhibition was 100% (active) in experiment [5] (setting [7]); 98% (active) in experiment [5] (setting [8]); 92.4% (active) in experiment [5] (at 50.0 µM); 47% in experiment [6] (setting [7]); 46% in experiment [6] (setting [8]); 88.9% (active) in experiment [6] (at 50.0 µM).
